Laboratory results taken from PubChem BioAssay (NCATS).
Results filed as inconclusive are left out. The source made the active and inactive calls. Calls come from the whole dose curve; as a rule, active = well fitted inhibition curve with a large enough effect; inconclusive = small, poorly fitted or top-dose-only effect; inactive = flat fitted curve, though single readings scatter.

Each compound was assayed against Calcium and integrin-binding protein 1 (Homo sapiens) (UniProt Q99828) (assay: Primary qHTS for Identification of Calcium Integrin Binding Protein 1 (CIB1) Competitor (AID 1508620; note: top concentration of the series differs between compounds)). Conditions: CIB1-GST / FITC-alphaIIb peptide fluorescence polarization; series mostly up to 57.7 µM; activity change, negative = inhibition: at the top concentration.
Summary of the method: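 Fluorescence polarization competition: GST-tagged CIB1 (1 uM final) preincubated with compound 15 min at room temperature, then FITC-labelled alphaIIb peptide (100 nM final) added. After 15 min at room temperature, polarization read at Ex 480/Em 540.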
% is set by controls: 0 for no effect and ±100 for the full control effect.

Chain of Calcium and integrin-binding protein 1 (Homo sapiens) (Q99828 whole entry, looked up): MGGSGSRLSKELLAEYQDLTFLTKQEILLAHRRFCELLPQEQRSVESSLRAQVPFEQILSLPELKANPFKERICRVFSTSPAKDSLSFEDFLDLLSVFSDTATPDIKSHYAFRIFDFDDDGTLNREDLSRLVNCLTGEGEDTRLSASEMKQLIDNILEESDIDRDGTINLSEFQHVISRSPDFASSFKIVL

| SMILES | Potency | activity change, negative = inhibition |
| --- | --- | --- |
| CCc1cccc(CC)c1NC(=O)N1Cc2[nH]nc(NC(=O)c3ccc(N4CCN(C)CC4)cc3)c2C1 | inactive |  |
| CCC=CC[C@H]1C(=O)CC[C@@H]1CC(=O)OC |  | -4.28% (inactive) |
| O=C(CC12CC3CC(CC(C3)C1)C2)Nc1cccc2nc(NCCNCCO)ccc12 | inactive |  |
| OC[C@H]1O[C@@H](O[C@H]2[C@@H](O)[C@@](O)(CO)O[C@@H]2CO)[C@H](O)[C@@H](O)[C@@H]1O |  | 4.17% (inactive) |
| CCn1c(-c2nonc2N)nc2cncc(CNC3CCNCC3)c21 | inactive |  |
| C[C@@]1(C(=O)Nc2ccc(F)nc2)CCCN1c1nc(Nc2cc(C3CC3)[nH]n2)c2cccn2n1 | inactive |  |
| O=C(Nc1ccccc1)Nc1ccc(-c2ccc(C(=O)[C@H]3CCC[C@H]3C(=O)O)cc2)cc1 |  | -7.39% (inactive) |
| O=c1cc(-c2ccc(O)c(O)c2)oc2cc(O)cc(O)c12 |  | 3.47% (inactive) |
| CN(C)CCN(C)C(=O)c1ccc(NC(=O)Nc2ccc(-c3nc(N4CCOCC4)c4ccn(CC(F)(F)F)c4n3)cc2)cc1 |  | -1.86% (inactive) |
| O=C(Nc1cccc(Cl)c1)Nc1ncc(CCNc2ncnc3ccsc23)s1 |  | -2% (inactive) |
| CCNC(=O)c1noc(-c2cc(C(C)C)c(O)cc2O)c1-c1ccc(CN2CCOCC2)cc1 | inactive |  |
| O=c1[nH]c(=O)n([C@H]2C[C@@H](O)[C@@H](CO)O2)cc1C(F)(F)F |  | -0.0513% (inactive) |
| COc1c(C)c2c(c(O)c1CC=C(C)CCC(=O)O)C(=O)OC2 |  | 1.54% (inactive) |
| C[C@@]1(c2cc(-c3cncnc3)c(F)cc2F)CCSC(N)=N1 | inactive |  |
| Cc1cccc2c1CC[C@H](CN1CCC(c3c(Cl)cccc3Cl)CC1)C[C@@H]2O | inactive |  |
| O=C1Nc2ccc(I)cc2C1=Cc1cc(Br)c(O)c(Br)c1 |  | 43.9% (inactive) |
| CC[C@@H]([C@H](C)O)n1ncn(-c2ccc(N3CCN(c4ccc(OCC5CO[C@@](Cn6cncn6)(c6ccc(F)cc6F)C5)cc4)CC3)cc2)c1=O (stereo not given in full) |  | -0.202% (inactive) |
| Cc1ccc(C2=Nc3ccc(Cl)cc3OC2)cc1 |  | -11.2% (inactive) |
| CCN1CCN(c2ccc(Nc3cc(N(C)C(=O)Nc4c(Cl)c(OC)cc(OC)c4Cl)ncn3)cc2)CC1 | inactive |  |
| O=C(C=Cc1ccc(O)cc1)c1ccc(O)cc1O |  | 4.46% (inactive) |

| SMILES | Potency | activity change, negative = inhibition |
| --- | --- | --- |
| Cc1ccc(S(=O)(=O)Nc2nc3ccccc3nc2Nc2ccc3nsnc3c2)cc1 |  | -4.38% [at 30.2 µM] (inactive) |
| CCC(=O)NCC[C@@H]1CCc2ccc3c(c21)CCO3 |  | -1.85% (inactive) |
| CC(=O)OCC(=O)[C@@]12OC(C)(C)O[C@H]1C[C@H]1[C@@H]3C[C@H](F)C4=CC(=O)C=C[C@]4(C)[C@@]3(F)[C@@H](O)C[C@@]12C |  | -0.152% (inactive) |
| CCC[C@H](Nc1nc(-c2ccc(NC(=O)NCC)c(OC)c2)ncc1C)c1cccnc1 |  | -3.67% (inactive) |
| COc1ccc(-c2cc3nccn3c(Nc3ncccc3C(N)=O)n2)cc1OC | inactive |  |
| CN1c2ccccc2C(=O)N2CCc3c([nH]c4ccccc34)C21 (stereo not given) | inactive |  |
| COc1cc([C@@H]2c3cc4c(cc3[C@@H](O[C@@H]3O[C@@H]5CO[C@@H](C)O[C@@H]5[C@H](O)[C@@H]3O)[C@H]3COC(=O)[C@H]23)OCO4)cc(OC)c1O |  | -0.147% (inactive) |
| CCNC(=O)Nc1ccc(Oc2ncnc(N)c2C=NOC)cc1Cl |  | -1.25% (inactive) |
| CS(=O)(=O)c1ccc(C2=C(c3ccccc3)C(=O)OC2)cc1 | inactive |  |
| CCCCC(C)(C)[C@H](O)C=C[C@H]1[C@H](O)CC(=O)[C@H]1CC=CCCCC(=O)O |  | 5.31% (inactive) |
| CCOC(=O)[C@H](CCc1ccccc1)N[C@@H](C)C(=O)N1CCCC1C(=O)O (stereo not given in full) |  | -3.65% (inactive) |
| COc1cc2nccc(Oc3ccc(NC(=O)Nc4ccc(F)cc4F)c(F)c3)c2cc1OC |  | 2.37% (inactive) |
| COC1CCC(C(=O)c2ccc3nc4c(cc3c2)CCCO4)CC1 (stereo not given) |  | -1.09% (inactive) |
| CNC(=O)[C@H](CC1=CN=C2C=CCC=C12)NC(=O)[C@@H](CC(=O)NO)CC(C)C |  | 1.27% (inactive) |
| c1ccc(-c2oc3ncnc(NC[C@@H]4CCCO4)c3c2-c2ccccc2)cc1 | inactive |  |
| CCC(C)SSc1ncc[nH]1 (stereo not given) |  | -13.5% (inactive) |
| O=[N+]([O-])c1ccc(Nc2ccccc2-c2ccccc2)c2nonc12 |  | 7.68% (inactive) |
| CCC(=O)N1CCN(c2ccc(-n3c(=O)ccc4cnc5ccc(-c6cnc7ccccc7c6)cc5c43)cc2C(F)(F)F)CC1 | inactive |  |
| COc1cccc(OC)c1-c1cc(C(=O)NC2(C(=O)O)C3CC4CC(C3)CC2C4)nn1-c1ccnc2cc(Cl)ccc12 (stereo not given) |  | -8.75% (inactive) |
| CN1CCN(c2cccc(Nc3nc4c(-c5ccc(S(C)(=O)=O)cc5)cccn4n3)c2)CC1 | inactive |  |
